The source of these data is PubChem BioAssay (NCI).

Each structure is given as a SMILES string. The panel holds about 83,000 compounds, 20% with a hit somewhere; the sample as a whole holds those more often.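 The test compound was applied at a single concentration to cells in 96-well plates for 48 hours, and percent growth was recorded.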 Unmarked numbers belong to inactive results. The source made the active and inactive calls. The calls were made as follows: active = growth percent below 10; inactive = the rest.

Test systems include NCI-H23 lung; NCI-H226 lung; NCI-H322M lung; HOP-62 NSCLC; NCI-H460 lung; HOP-92 NSCLC; NCI-H522 lung; A549/ATCC NSCLC; 786-0 renal; COLO 205 colon.
Common to all, as to test: NCI-60 one-dose screen, 48 h (100 = growth as untreated, 0 = no growth, -100 = all killed)
What all share (conditions): 10 µM unless noted

Regarding `C=CCCCN=C=S`, the growth was 82% in the assay on NCI-H23 lung; 94.9% in the assay with NCI-H226 lung; 80.7% with NCI-H322M lung; 76.1% in the assay with HOP-62 NSCLC; 47.9% with NCI-H460 lung; 92% in the assay with HOP-92 NSCLC. For the same molecule, the growth in the assay on NCI-H522 lung was 38%; in the assay on A549/ATCC NSCLC, 75.2%; in the assay on 786-0 renal, 93.4%; in the assay on COLO 205 colon it was 91.2%.

For the molecule `ClCCN(CCCl)c1ccc(/C=N\N=C\c2ccc(N(CCCl)CCCl)cc2)cc1`, the growth was 62% in the assay with NCI-H23 lung; 28.9% in the assay with NCI-H226 lung; 74.2% in the assay with NCI-H322M lung; 39.1% with HOP-62 NSCLC; 14.7% with NCI-H460 lung; 76.7% in the assay with HOP-92 NSCLC. Further, the growth is 11.1% in the assay on NCI-H522 lung, 13.6% with A549/ATCC NSCLC, 31.7% with 786-0 renal and 37.4% in the assay on COLO 205 colon.

Turning to `NC(=Nc1ccccc1)N[N+](=O)[O-]`, the growth with NCI-H23 lung is 93.7%; with NCI-H226 lung, 90.1%; with NCI-H322M lung, 109%; in the assay with HOP-62 NSCLC it was 104%; in the assay on NCI-H460 lung, 105%; in the assay with HOP-92 NSCLC, 118%. Further, the growth with NCI-H522 lung was 115%; in the assay with A549/ATCC NSCLC, 107%; in the assay on 786-0 renal it was 113%; in the assay with COLO 205 colon, 107%.

For the molecule `CCC1CC(O)c2c(O)c3c(c(O)c2C1O)C(=O)c1cccc(O)c1C3=O` (stereo not given) (tested in a mixture with another compound), the growth with NCI-H23 lung was -75.9% (active); in the assay with NCI-H226 lung it was -9.01% (active); with NCI-H322M lung, -16.4% (active); with HOP-62 NSCLC, -62.2% (active); in the assay on NCI-H460 lung, -53.6% (active); with HOP-92 NSCLC it was -29.3% (active). Also, the growth in the assay on NCI-H522 lung was -47.9% (active); with A549/ATCC NSCLC, -23.2% (active); with 786-0 renal, -31% (active); in the assay on COLO 205 colon, -46.4% (active).

Consider `C/C(CC(C)(C)N1CC1)=N\NC(=O)Nc1cccc2ccccc12`, for which the growth in the assay with NCI-H23 lung is 68%; with NCI-H226 lung it was 56.4%; in the assay with NCI-H322M lung, 81.2%; in the assay on HOP-62 NSCLC it was 62.5%; in the assay with NCI-H460 lung, 42.9%; in the assay with HOP-92 NSCLC, 24.2%. Further, the growth is 48.7% in the assay on NCI-H522 lung, 63% in the assay on A549/ATCC NSCLC, 70.4% in the assay on 786-0 renal and 52.3% with COLO 205 colon.

Consider `O=C(Nc1ccc(Br)cc1)c1cc(Br)cc(Br)c1O`, for which the growth in the assay on NCI-H23 lung was -14.1% (active); in the assay on NCI-H226 lung it was 10.6%; in the assay with NCI-H322M lung, 13.7%; with HOP-62 NSCLC, -4.33% (active); with NCI-H460 lung, -25.3% (active); in the assay with HOP-92 NSCLC, -30.7% (active). For the same molecule, the growth in the assay with NCI-H522 lung is -3.18% (active); in the assay with A549/ATCC NSCLC it was 6.64% (active); with 786-0 renal it was -12.3% (active); with COLO 205 colon, 102%.

Take `COC(=O)C12CC(NC(=O)c3csc([C@@H](C[C@H](C(C)C)N(C)C(=O)[C@@H](NC(=O)[C@H]4CCCCN4C)C(C)C)OC(C)=O)n3)(C1)C2`: the growth was 23.9% with NCI-H23 lung; 10.6% in the assay on NCI-H226 lung; 41.9% with NCI-H322M lung; 6.07% (active) with HOP-62 NSCLC; 5.4% (active) in the assay on NCI-H460 lung; 52.8% in the assay on HOP-92 NSCLC. In addition, the growth in the assay with NCI-H522 lung was -23.6% (active); with A549/ATCC NSCLC, 16.6%; with 786-0 renal it was 18.2%; with COLO 205 colon, -60.1% (active).

Regarding `CCCCCCCCCCCCCCCCCC1OC[C@@H](COC(=O)O[C@@H](C(=O)O[C@H]2C[C@@]3(O)[C@@H](OC(=O)c4ccccc4)[C@@H]4[C@]5(OC(C)=O)CO[C@@H]5C[C@H](O)[C@@]4(C)C(=O)[C@H](OC(C)=O)C(=C2C)C3(C)C)[C@@H](NC(=O)c2ccccc2)c2ccccc2)O1` (stereo not given in full), the growth with NCI-H23 lung is 54.2%; in the assay on NCI-H226 lung it was 83.4%; in the assay with NCI-H322M lung, 55.7%; in the assay on HOP-62 NSCLC it was 68.4%; in the assay on NCI-H460 lung it was 20.4%; in the assay with HOP-92 NSCLC, 66.4%. Also, the growth in the assay with NCI-H522 lung is 57.6%; with A549/ATCC NSCLC it was 47.5%; with 786-0 renal, 90.6%; in the assay on COLO 205 colon it was 13.1%.

As for `Clc1cccc(N2COOC3(OOC2)C2CC4CC(C2)CC3C4)c1`, the growth with NCI-H23 lung is 49%; with NCI-H226 lung, 96.2%; with NCI-H322M lung, 99.6%; with HOP-62 NSCLC, 73%; in the assay on NCI-H460 lung, 87.2%; with HOP-92 NSCLC it was -7.89% (active). Also, the growth in the assay with NCI-H522 lung is 2.67% (active); with A549/ATCC NSCLC it was 76%; in the assay with 786-0 renal, 7.65% (active); in the assay on COLO 205 colon, 111%.

For `COC(=O)[C@@H](C)C[C@H](Cc1ccccc1)NC(=O)c1csc([C@@H](C[C@H](C(C)C)N(C)C(=O)[C@@H](NC(=O)[C@H]2CCCCN2C)C2CCCCC2)OC(C)=O)n1`, the growth in the assay on NCI-H23 lung was 16.1%; in the assay with NCI-H226 lung, 20.5%; with NCI-H322M lung it was 34.1%; in the assay with HOP-62 NSCLC, -19.8% (active); in the assay with NCI-H460 lung, 1.05% (active); with HOP-92 NSCLC it was -13.2% (active). Further, the growth in the assay with NCI-H522 lung was -32.1% (active); with A549/ATCC NSCLC, 11.4%; with 786-0 renal, 3.22% (active); with COLO 205 colon it was -75.7% (active).

Turning to `[Au+].[N-]=C=O.c1ccc(CN2[CH-]N(Cc3ccccc3)C(c3ccccc3)=C2c2ccccc2)cc1`, the growth with NCI-H23 lung was 79.5%; with NCI-H226 lung, 107%; with NCI-H322M lung, 112%; with HOP-62 NSCLC it was 116%; with NCI-H460 lung it was 98.5%; in the assay with HOP-92 NSCLC it was 81.4%. Moreover, the growth with NCI-H522 lung is 5.83% (active); in the assay with A549/ATCC NSCLC, 92.7%; in the assay with 786-0 renal it was 90.2%; with COLO 205 colon, 92.5%.

`C=CCc1cc2c(cc1OCC)OCO2`: the growth is 95.6% in the assay with NCI-H23 lung; 99.3% with NCI-H226 lung; 114% with NCI-H322M lung; 64.7% in the assay on HOP-62 NSCLC; 102% in the assay on NCI-H460 lung; 81.1% with HOP-92 NSCLC. In addition, the growth is 74.5% with NCI-H522 lung, 88.9% in the assay on A549/ATCC NSCLC, 92.4% in the assay with 786-0 renal and 108% in the assay on COLO 205 colon.
